Assay results from the supplement of paper PMC10941209.

The molecules below were run on HFF (assay: cell viability relative to DMSO control; higher = less cytotoxic). Conditions: 1 µM; 72 h.
Protocol: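 Single-dose cytotoxicity screen of the MMV Pandemic Response Box at 1 uM on human foreskin fibroblasts (HFF), 72 h at 37 C. Viability measured by MTT (OD 550 nm) and normalised to the DMSO control (% survival).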

Row | SMILES | cell viability [%]
1 | C[C@H]1[C@@H](c2cccc(C(F)(F)F)c2)OC(=O)N1C(=O)NCc1cncc2ccccc12 | 70
2 | CC1CN(c2ncnc3c2c(-c2ccccc2)cn3-c2ccc(F)cc2)CC(C)O1 (configuration not stated) | 75.3
3 | O=C(Nc1nnc(-c2ccc(Cl)cc2)o1)c1ccc(F)cc1 | 65.9
4 | O=C(O)CCNC(=O)c1ccccc1 | 66.9
5 | COc1ccc2c(c1OC)C(=O)OC2C1c2c(cc3c(c2OC)OCO3)CCN1C (configuration not stated) | 74.8
6 | CCCCCCC1c2ccc(O)cc2Oc2cc(O)ccc21 | 72.2
7 | NC(=O)c1ccc(I)c([N+](=O)[O-])c1 | 71.1
8 | CC(C)Nc1ncnc2c1cnn2-c1ccc(Cl)cc1 | 71.9
9 | COc1ccc(COc2cc3oc(=O)c4cc(C(C)O)ccc4c3cc2OC)cc1 (configuration not stated) | 57.3
10 | COc1ccc(NC(=O)CC2Sc3ncnn3C2=O)cc1 (configuration not stated) | 73.4
11 | Nc1cccc(-c2nc(N)nc(NC3Cc4ccccc4C3)n2)c1 | 68.2
12 | O=C(Cn1cnc2ccccc2c1=O)Nc1ccccc1 | 62.8
13 | Cc1c(F)cccc1NC(=O)Nc1ccc(Cl)c(S(=O)(=O)[C@H]2CCCNC2)c1O | 60.8
14 | COc1c(NC(=O)[C@H]2CC[C@@H](COc3ccc([N+](=O)[O-])cc3)CC2)c(F)cc2c(=O)c(C(=O)O)cn(C3CC3)c12 | 62.8
15 | COc1ccc(NC(=O)c2cc3ccccn3n2)cc1 | 62.2
16 | CCc1cc(Cc2cnc(N)nc2N)cc2c1N(C)CCC2C (configuration not stated) | 71.9
17 | O=C(NN1C(=O)[C@@H]2[C@@H]3C=C[C@@H]([C@H]4C[C@@H]34)[C@@H]2C1=O)c1ccc(C(F)(F)F)cc1 | 71.8
18 | O=C(Nc1ccccc1)N(Cc1cc(Br)ccc1O)c1ccc(F)cc1 | 67.1
19 | O=C(NC(=O)N1CCCc2ccccc21)c1ccc(Cl)cc1Cl | 70.2

Row | SMILES | cell viability [%]
20 | NC[C@H]1OB(O)c2c(OCCCO)cccc21 | 69.9
21 | Cc1cc(CCOc2c(C)cc(-c3nnn(C)n3)cc2C)on1 | 69.2
22 | COc1cc(Cc2cnc(N)nc2N)cc(OC)c1OC | 64.8
23 | NC(=O)c1cnccn1 | 68.1
24 | O=[N+]([O-])c1ccc2c(CCc3c[nH]c4ccccc34)c[nH]c2c1 | 61.9
25 | O=S(=O)(NCB(O)O)c1ccc(-c2nnn[nH]2)cc1C(F)(F)F | 70.9
26 | Cc1c(N)cccc1Cn1ccc(OCCc2cccs2)cc1=O | 60.5
27 | O=C(NCc1cccc2ccccc12)c1cccs1 | 66
28 | Cc1cc(O)c2c(c1)C(=O)c1c(I)c(O)c(I)c(O)c1C2=O | 71.9
29 | Fc1ccc(-n2cc(Cn3c(-c4cccc(F)c4)nc4ccccc43)nn2)cc1 | 71.1
30 | NC[C@H]1O[C@H](O[C@H]2[C@H](O)[C@@H](O[C@H]3O[C@H](CO)[C@@H](O)[C@H](N)[C@H]3O)[C@H](N)C[C@@H]2N)[C@H](N)C[C@@H]1O | 68.2
31 | CCc1oc2ccccc2c1C(=O)c1ccc(O)cc1 | 71.1
32 | O=C1NC(=O)C(Br)=C1Br | 63.1
33 | O=C1NC(=S)N/C1=C\c1cc(Br)cc(Br)c1O | 72.6
34 | CC(=O)Nc1cc(NS(=O)(=O)c2ccc(Cl)cc2)cc2c(Cl)[nH]nc12 | 67.2
35 | O=c1[nH]c(=O)n(Cc2cccc(Oc3ccccc3)c2)cc1Nc1ccccc1 | 63.8
36 | C[C@H](NC(=O)C(=O)Nc1ccccc1C(C)(C)C)C(=O)N[C@@H](CC(=O)O)C(=O)COc1c(F)c(F)cc(F)c1F | 55.9
37 | CC(=O)NC[C@H]1CN(c2ccc(N3CCSCC3)c(F)c2)C(=O)O1 | 67.2
